Measurements from PubChem BioAssay (NCATS).
Values joined by “and” are separate entries in the source; they are usually repeats but may differ in a detail not shown here. Equal values may be shown once. Results filed as inconclusive are left out. Active and inactive are the calls of the source. The call rests on the fitted dose curve; in most records, active means well fitted curve in the direction sought with a large enough effect; inconclusive means small, poorly fitted or top-dose-only effect, or another doubt; inactive means no such curve, though single readings can be large; an effect the other way counts as inactive or inconclusive.

Tests used:
HaCat [1] = assay: Cytotoxic Profiling of Annotated Libraries Using Quantitative High-Throughput Screening (AID 1296008); conditions: Five cell lines viability, CellTiter-Glo ATP luminescence, 48-72 h; max response: active compounds read low; further: nearly all actives have a fitted effect of over 60% in size; on max response: on the % scale 0 is the no-effect control and ±100 the full control effect
Outline: (§1)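 Cells exposed to compounds for 48 or 72 hr at 37 degrees Celsius. Viability read as ATP-coupled luminescence with CellTiter-Glo after 10 min at room temperature.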

KB-3-1 = assay: as above; conditions: Five cell lines viability, CellTiter-Glo ATP luminescence, 48-72 h; max response: active compounds read low
Outline: as §1

NIH3T3 = assay: as above; conditions: Five cell lines viability, CellTiter-Glo ATP luminescence, 48-72 h; max response: active compounds read low
Outline: as §1

HACAT [2] = assay: qHTS assay to identify novel small-molecules to repurpose for Merkel cell carcinoma treatment (AID 1296009); conditions: MCC and control cell lines, CellTiter-Glo viability, 72 h; at 44.8 µM (top of the series) unless noted; further: nearly all actives have a fitted effect of over 60% in size
Outline: (§2)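 Cells were treated for 72 hr at 37 degree celsius with compounds in 8- or 11-point dose response. Viability was read by CellTiter-Glo luminescence, normalized to no-cell (cytotoxicity) and DMSO controls.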

MCC-13 = assay: as above; conditions: MCC and control cell lines, CellTiter-Glo viability, 72 h; series mostly up to 46 µM
Outline: as §2

MKL-1 = assay: as above; conditions: MCC and control cell lines, CellTiter-Glo viability, 72 h; series mostly up to 46 µM
Outline: as §2

MKL-2 = assay: as above; conditions: MCC and control cell lines, CellTiter-Glo viability, 72 h; series mostly up to 46 µM
Outline: as §2

UISO = assay: as above; conditions: MCC and control cell lines, CellTiter-Glo viability, 72 h; series mostly up to 46 µM
Outline: as §2

WaGa = assay: as above; conditions: MCC and control cell lines, CellTiter-Glo viability, 72 h; series mostly up to 46 µM
Outline: as §2

C33A = assay: Primary qHTS to identify gynecologic anti-cancer compounds using libraries of approved drugs and bioactive compounds (AID 1345084); conditions: Gynecologic cancer cell panel viability, ATPlite luminescence, 48 h; series mostly up to 57.5 µM; further: nearly all actives have a fitted effect of over 55% in size
Outline: (§3)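 Cells, 1,000 per well, plated 16 h, then exposed 48 h at 37 C to compounds. Viability by ATPlite luminescence after 15 min at room temperature.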

CAOV3 = assay: as above; conditions: Gynecologic cancer cell panel viability, ATPlite luminescence, 48 h; series mostly up to 57.5 µM
Outline: as §3

CASKI = assay: as above; conditions: Gynecologic cancer cell panel viability, ATPlite luminescence, 48 h; series mostly up to 57.5 µM
Outline: as §3

Es-2 = assay: as above; conditions: Gynecologic cancer cell panel viability, ATPlite luminescence, 48 h; series mostly up to 57.5 µM
Outline: as §3

HEK293 = assay: Cytotoxic Profiling of Annotated Libraries Using Quantitative High-Throughput Screening (AID 1296008); conditions: Five cell lines viability, CellTiter-Glo ATP luminescence, 48-72 h; max response: active compounds read low; further: nearly all actives have a fitted effect of over 60% in size; on max response: on the % scale 0 is the no-effect control and ±100 the full control effect
Outline: as §1

MCC-26 = assay: qHTS assay to identify novel small-molecules to repurpose for Merkel cell carcinoma treatment (AID 1296009); conditions: MCC and control cell lines, CellTiter-Glo viability, 72 h; series mostly up to 46 µM; further: nearly all actives have a fitted effect of over 60% in size
Outline: as §2

TAB165 = assay: qHTS profiling for inhibitors of Plasmodium falciparum proliferation (AID 504749); further: nearly all actives have a fitted effect of over 60% in size; conditions: P. falciparum in erythrocytes, SYBR Green DNA, 72 h; series mostly up to 28.7 µM
Outline: (§4)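 P. falciparum-infected erythrocytes (0.3% parasitemia, 2.5% hematocrit) incubated with compound 72 h at 37 C, 5% CO2. Parasite DNA detected by SYBR Green after lysis, overnight at room temperature; normalised to 0.29 uM artemisinin and DMSO.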

W2 = assay: as above; conditions: P. falciparum in erythrocytes, SYBR Green DNA, 72 h; series mostly up to 28.7 µM
Outline: as §4
Potency means the concentration at half of the fitted maximal effect.

COc1ccc2nc(S(=O)Cc3ncc(C)c(OC)c3C)[nH]c2c1 (stereo unspecified)
inactive: outcome (HaCat [1]) | max response (KB-3-1) -5.29% | max response (NIH3T3) -7.21% and -1.13% | outcome (HACAT [2]) | Potency (MCC-13) | Potency (MKL-1) | Potency (MKL-2) | Potency (UISO) | Potency (WaGa) | Potency (C33A) | Potency (CAOV3) | Potency (CASKI) | Potency (Es-2)

Cc1cc2c(C(C)C)c(O)c(O)c(C=O)c2c(O)c1-c1c(C)cc2c(C(C)C)c(O)c(O)c(C=O)c2c1O
active: Potency (HEK293) 23.5 µM | Potency (KB-3-1) 9.35 µM | Potency (MKL-1) 13.3 µM | Potency (UISO) 21.1 µM | Potency (WaGa) 23.7 µM
inactive: Potency (MCC-13) | Potency (MCC-26) | Potency (CASKI) | Potency (Es-2)

c1ccc(-c2nn3c(c2-c2ccnc4cc(OCCN5CCOCC5)ccc24)CCC3)nc1
active: Potency (NIH3T3) 5.26 µM | Potency (WaGa) 14.8 µM
inactive: max response (HaCat [1]) -14.5% | max response (KB-3-1) 6.43% | Potency (MCC-13) | Potency (MCC-26) | Potency (MKL-1) | Potency (MKL-2)

NC(=O)c1ccc(-c2nc(-c3ccc4c(c3)OCCO4)c(-c3ccccn3)[nH]2)cc1
inactive: max response (HaCat [1]) -0.259% | max response (NIH3T3) -6.71% | Potency (MCC-13) | Potency (MCC-26) | Potency (MKL-1) | Potency (UISO) | Potency (WaGa)

CC(=O)NC(C)c1ccc(Oc2ccc(OC(C)C)cc2)cc1 (stereo unspecified)
active: Potency (HEK293) 14.8 µM
inactive: max response (HaCat [1]) -3.76% | max response (KB-3-1) 7.61% | Potency (MCC-13) | Potency (MCC-26) | Potency (MKL-1)

N#Cc1ccc(C(c2ccc(C#N)cc2)n2cncn2)cc1
inactive: Potency (TAB165) | Potency (W2) | max response (HaCat [1]) 2.76% | max response (KB-3-1) -0.837% and -6.35% | max response (NIH3T3) 2.6% | Potency (MCC-13) | Potency (MKL-2) | Potency (UISO) | Potency (WaGa)

CCc1cncnc1N1CCN(Cc2nc3ccc(C(F)(F)F)cc3[nH]2)CC1
inactive: max response (HaCat [1]) -29.7% | Potency (MCC-13) | Potency (MKL-1) | Potency (MKL-2) | Potency (C33A) | Potency (CAOV3) | Potency (CASKI) | Potency (Es-2)
active: Potency (HEK293) 14.8 µM and 13 µM

O=C(Nc1cccnc1)N1CCC(Cc2cccc(Oc3ccc(C(F)(F)F)cn3)c2)CC1
active: Potency (HEK293) 10.5 µM and 8.2 µM | Potency (MKL-2) 16.6 µM | Potency (UISO) 16.6 µM
inactive: max response (HaCat [1]) -12.8% | Potency (MCC-26) | Potency (CAOV3)

OC[C@H](Cc1ccccc1)Nc1nc(Oc2ccc3c(c2)CCC3)nc2c1ncn2Cc1ccc(-c2ccccc2)cc1
inactive: outcome (HaCat [1]) | max response (KB-3-1) -22.3% | max response (NIH3T3) 1.2% | outcome (HACAT [2]) | Potency (MCC-13) | Potency (MKL-1) | Potency (MKL-2)
active: Potency (HEK293) 8.33 µM

NC[C@H](O)c1ccc(O)c(O)c1
inactive: Potency (TAB165) | Potency (W2) | Potency (C33A) | Potency (CAOV3) | Potency (CASKI) | Potency (Es-2)

N[C@@H]1CONC1=O
inactive: Potency (TAB165) | Potency (W2) | Potency (C33A) | Potency (CAOV3) | Potency (CASKI) | Potency (Es-2)

CS(=O)(=O)c1cccc(CNc2nc(Nc3ccc4c(c3)CCC(=O)N4)ncc2C(F)(F)F)c1
inactive: Potency (MCC-13) | Potency (MCC-26) | Potency (MKL-2) | Potency (C33A) | Potency (CAOV3) | Potency (CASKI) | Potency (Es-2)
active: Potency (HEK293) 18.4 µM | Potency (HaCat [1]) 14.6 µM | Potency (KB-3-1) 18.7 µM | Potency (NIH3T3) 8.2 µM | Potency (WaGa) 16.6 µM

Nc1nccc(-c2ccc3noc(-c4ccc(Cl)cc4)c3c2)n1
inactive: max response (HaCat [1]) -32.6% | max response (KB-3-1) 5.59% | max response (NIH3T3) -8.8% | Potency (MCC-13) | Potency (MCC-26) | Potency (MKL-1) | Potency (MKL-2) | Potency (WaGa)

Cc1cc(-c2ccc(CC(=O)Nc3ccc(-c4cccnc4)cc3)cc2)ccn1
inactive: outcome (HaCat [1]) | outcome (HACAT [2]) | Potency (MCC-13) | Potency (MKL-1) | Potency (WaGa)
active: Potency (HEK293) 9.35 µM

Cc1oncc1C(=O)Nc1ccc(C(F)(F)F)cc1
inactive: Potency (TAB165)
active: Potency (W2) 3.22 µM | Potency (CAOV3) 12.6 µM | Potency (CASKI) 31.6 µM | Potency (Es-2) 28.2 µM

Cc1cc(Nc2nc(N[C@@H](C)c3ncc(F)cn3)ncc2Cl)n[nH]1
active: Potency (HEK293) 7.31 µM | Potency (HaCat [1]) 6.51 µM | Potency (NIH3T3) 8.2 µM
inactive: Potency (MCC-13) | Potency (MCC-26) | Potency (C33A) | Potency (Es-2)

O=c1ncn2nc(Sc3ccc(F)cc3F)ccc2c1-c1c(Cl)cccc1Cl
active: Potency (HEK293) 13.2 µM
inactive: max response (KB-3-1) -0.339% | Potency (MCC-13) | Potency (MCC-26) | Potency (MKL-1) | Potency (MKL-2)
